Screen size: about 60,000 compounds; about 210 (0.35%) were called active. This excerpt belongs to a sample that is enriched for actives. Unmarked numbers belong to inactive results.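 How the source made its calls: active means inhibition above the screen-wide mean inhibition plus 3 SD (cut at about 18% in these data); inactive means the rest.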
Molecular target: Rho-associated protein kinase 2 (Homo sapiens) (UniProt O75116)
Assay: inhibitors of human ROCK2 kinase, primary screen, biochemical, high-throughput, luminescence (AID 604);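 further: plate controls were DMSO wells for no effect and Y-27632 control wells after no-enzyme background subtraction for full effect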
Details: purified ROCK2, Kinase-Glo ATP depletion luminescence; at 6 µM; stronger effect = higher value

Sequence of Rho-associated protein kinase 2 (Homo sapiens) (O75116 whole entry, looked up): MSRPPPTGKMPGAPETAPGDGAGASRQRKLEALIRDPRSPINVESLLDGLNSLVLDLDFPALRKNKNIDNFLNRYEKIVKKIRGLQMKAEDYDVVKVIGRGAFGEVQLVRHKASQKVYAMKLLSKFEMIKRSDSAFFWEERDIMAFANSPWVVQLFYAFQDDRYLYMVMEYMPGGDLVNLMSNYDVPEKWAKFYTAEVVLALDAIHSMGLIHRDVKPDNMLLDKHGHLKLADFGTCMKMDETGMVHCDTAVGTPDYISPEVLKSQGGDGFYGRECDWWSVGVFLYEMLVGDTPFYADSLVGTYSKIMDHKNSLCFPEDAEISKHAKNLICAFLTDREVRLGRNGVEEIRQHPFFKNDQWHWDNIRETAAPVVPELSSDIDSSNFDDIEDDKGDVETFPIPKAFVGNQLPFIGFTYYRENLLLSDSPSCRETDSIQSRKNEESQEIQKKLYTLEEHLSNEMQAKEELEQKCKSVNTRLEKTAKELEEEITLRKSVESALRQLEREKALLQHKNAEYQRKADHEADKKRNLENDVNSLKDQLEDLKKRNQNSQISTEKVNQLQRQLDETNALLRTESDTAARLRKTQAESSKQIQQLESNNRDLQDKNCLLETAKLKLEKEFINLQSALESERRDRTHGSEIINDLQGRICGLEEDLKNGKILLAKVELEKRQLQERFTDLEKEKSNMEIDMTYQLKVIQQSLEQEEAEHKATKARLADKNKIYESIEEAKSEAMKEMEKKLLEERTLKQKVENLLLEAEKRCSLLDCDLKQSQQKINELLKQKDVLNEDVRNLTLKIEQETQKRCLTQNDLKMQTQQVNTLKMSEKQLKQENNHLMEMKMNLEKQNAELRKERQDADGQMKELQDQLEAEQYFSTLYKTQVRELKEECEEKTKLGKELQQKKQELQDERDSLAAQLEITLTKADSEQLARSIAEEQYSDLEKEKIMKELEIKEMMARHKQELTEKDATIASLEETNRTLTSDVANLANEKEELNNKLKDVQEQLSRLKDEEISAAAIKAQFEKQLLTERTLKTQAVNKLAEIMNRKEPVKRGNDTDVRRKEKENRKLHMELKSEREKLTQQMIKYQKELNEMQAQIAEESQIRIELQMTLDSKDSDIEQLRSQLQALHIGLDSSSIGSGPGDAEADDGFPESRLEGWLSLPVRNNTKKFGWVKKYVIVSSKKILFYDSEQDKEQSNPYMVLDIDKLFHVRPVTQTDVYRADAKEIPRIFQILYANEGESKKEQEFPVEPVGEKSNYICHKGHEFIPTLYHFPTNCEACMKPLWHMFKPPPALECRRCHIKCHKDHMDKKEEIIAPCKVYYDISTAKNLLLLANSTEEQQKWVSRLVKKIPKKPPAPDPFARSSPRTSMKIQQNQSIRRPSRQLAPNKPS

Compound | inhibition
Cn1c(=O)c2c(n(Cc3ccccc3)c1=O)NC(=O)C2CC(=O)N1CCc2ccccc2C1 (stereo not given) | 6.4%
CC(C)n1c(NCc2c[nH]c3ccccc23)nc2ccccc21 | 2.4%
COc1cc(NS(=O)(=O)c2ccccc2)ccc1-n1nc(C)cc1C | 10.8%
CCOC(=O)N1CCC(NC(=O)Cn2cc3c(n2)CCCCC3)CC1 | 9%
CCc1nnc(NC(=O)CCC(=O)O)s1 | -4.5%
CN1CCN(CC(O)COCc2ccc3c(c2)OCO3)CC1 (stereo not given) | 5.7%
O=C(CSc1nnc2scc(-c3ccc(F)cc3)n12)NCc1ccco1 | 2.1%
O=c1c(F)cn(C2CCCO2)c(=O)n1Cc1ccccc1Cl (stereo not given) | -7.2%
O=C1CCCC2=C1C(c1cccs1)n1nc(SCc3ccccc3)nc1N2 (stereo not given) | 2%
CCCCC(=O)Nc1ccc2c(c1)C(=O)NC2=O | 23.1% (active)
CCOc1ccccc1N(CC(=O)NC1CCCCC1)C(=O)CCCC(=O)Nc1ccccn1 | 4.8%
O=C(CC1Nc2ccccc2NC1=O)Nc1ccccc1 (stereo not given) | 3%
C=CCn1cnc2scc(-c3ccccc3)c2c1=O | 1.2%
CCC(C)(NC(=O)c1ccccn1)C(=O)NC1CCCCC1 (stereo not given) | -0.8%
CCOC(=O)C1(c2ccccc2)NC(c2ccc(N(C)C)cc2)C2C(=O)N(C)C(=O)C21 (stereo not given) | 5.3%
Nn1c(SCC(=O)NC(=O)NC2CCCC2)nnc1-c1ccccc1F | 12.5%
Cc1nc(-c2ccc(NC(=O)c3cccs3)cc2)cs1 | -25%
COc1ccc(-c2[nH]nc3c2C(c2ccncc2)C(C#N)=C(N)O3)cc1 (stereo not given) | -0.8%
Cc1ccsc1-c1nc(CSCC(=O)NCCN2CCCC2)c(C)o1 | -0.8%
COC(=O)c1cc(OC)c(OC)cc1NC(=O)C1CCCO1 (stereo not given) | 5.6%
Cc1cccc(Cn2c(N3CCN(c4ccccc4)CC3)nc3c2c(=O)n(C)c(=O)n3C)c1 | 5.3%
COc1ccc(OC)c(N=Cc2c(O)[nH]c3ccccc23)c1 | 12.3%
CCOC(=O)Cc1csc(NC(=O)CN(C)S(=O)(=O)c2ccc3c(c2)CCC(=O)N3)n1 | 2.4%
COc1ccc(CCNC(=O)CCCCn2c(=O)[nH]c3ccccc3c2=O)cc1OC | 4.9%
O=CN1CCN(C2CC(=O)N(c3ccc4c(c3)OCO4)C2=O)CC1 (stereo not given) | 7%
O=C(c1ccc(S(=O)(=O)N2CCOCC2)cc1)N1CCN(c2ccccc2)CC1 | 2.3%
O=C(c1ccco1)N1CCN(C(=O)c2ccc(COc3ccc(F)cc3)o2)CC1 | -1.9%

Compound | inhibition
COc1ccc(N2C(=O)CC(N3CCC(C(N)=O)CC3)C2=O)cc1 (stereo not given) | -1.8%
COc1cccc(N(CC(=O)NC2CCCC2)C(=O)Cn2nnc(-c3ccc(C)cc3)n2)c1 | -2%
O=C1CC(N2CCN(C(c3ccccc3)c3ccccc3)CC2)C(=O)N1 (stereo not given) | 5.5%
Cc1oc(CC(C)C)c(CN2CCCC2)c1C(=O)O | 0.9%
CCN(CC)CCN1C(=O)C(=O)/C(=C(/O)c2ccc(OC)c(OC)c2)C1c1ccccn1 (stereo not given) | 1.6%
CCOC(=O)NC(C(F)(F)F)(C(F)(F)F)P(=O)(c1ccccc1)c1ccccc1 | 3.9%
CSc1ccc(NC(=O)N2CC(C)OC(C)C2)cc1 (stereo not given) | 6.5%
COc1ccc(Cc2nnc(NS(=O)(=O)Cc3ccccc3)s2)cc1 | -0.2%
NC(=O)Cn1c(=O)oc2ccccc21 | -2%
CN1C(=O)CC(N2CCN(c3ccccn3)CC2)C1=O (stereo not given) | 0.7%
Cc1c(NC(=O)C(C)OC(=O)c2cc3c4ccccc4n(C)c3s2)c(=O)n(-c2ccccc2)n1C (stereo not given) | 5.5%
COc1ccc(OC)c2sc(NC(=O)C3COc4ccccc4O3)nc12 (stereo not given) | -3.1%
O=C(CC1N=C2c3ccccc3N=C(SCc3ccccc3Cl)N2C1=O)NCc1ccco1 (stereo not given) | 2.8%
CC1(C)CC(=O)C=C(NC2CC(C)(C)NC(C)(C)C2)C1 | 5.7%
COc1ccc(N2CC(C)Cn3c2nc2c3c(=O)n(Cc3ccccc3F)c(=O)n2C)c(OC)c1 (stereo not given) | -0.2%
OCCNCCCCOc1ccccc1F | 5.9%
CCOC(=O)CSc1nnc(NC(=O)c2cccc(S(=O)(=O)N3CCCC3)c2)s1 | -2.8%
CN1C(=O)c2ccc(NC(=O)c3c(F)c(F)c(F)c(F)c3F)cc2C1=O | 9.3%
CC(C)Cc1ccc(S(=O)(=O)N2CCN(C(=O)c3ccco3)CC2)cc1 | 8%
COc1ccccc1CNC(=O)Cn1cc2c(n1)CCCC2 | 2.7%
CC(C)NS(=O)(=O)c1ccc(CCC(=O)N2CCOCC2)cc1 | 1.3%
Cc1nonc1OCCn1nnnc1N | 4%
Cc1nn(-c2ccccc2)c2[nH]c(C(F)(F)F)cc(=O)c12 | -0.3%
Cc1ccc(S(=O)(=O)c2nc(NCCCn3ccnc3)sc2Cl)cc1 | 1.7%
CCCCCCn1c(SCC(=O)c2ccccc2)nc2c1c(=O)[nH]c(=O)n2C | 6.3%
Cc1noc(C)c1S(=O)(=O)N1CCCC(C(=O)Nc2nccs2)C1 (stereo not given) | 3.5%
CC(=O)N1CSCC1C(=O)O (stereo not given) | 2.3%

Compound | inhibition
O=S(=O)(Nc1ccccn1)c1ccc(Oc2ccccc2)cc1 | -6.5%
Cc1nn(-c2ccccc2)c(C)c1C(=O)OCC(=O)NC(=O)NC1CCCCC1 | 1.4%
CCN1CCN(Cc2nc3c(c(=O)n(C)c(=O)n3C)n2CC(=O)c2ccccc2)CC1 | -1.1%
CCCOC(=O)Cc1c(O)c2ccccc2[nH]c1=O | 1.5%
CS(=O)(=O)N(Cc1nc2sc3c(c2c(=O)[nH]1)CCCC3)C1CCCCC1 | -12.6%
O=C1CC(c2ccccc2)CC(O)=C1C=NCCN1CCOCC1 (stereo not given) | 3.3%
CC1(C)C2CCC1(C)C(OC(=O)CCn1ccnc1)C2 (stereo not given) | 6.6%
O=C(Nc1nc(-c2ccc3c(c2)OCO3)cs1)c1ccncc1 | -1.2%
Cc1noc(C)c1COC(=O)Cn1c(C)nc2ccccc21 | 5.1%
CCOC(=O)C1=C(C)NC(C)=C(C(=O)OCC)C1c1ccccn1 | -6.7%
COC(=O)C(C)n1cnc2c(nnn2-c2cccc(Cl)c2)c1=O (stereo not given) | 7.7%
N#CCCn1cnc2ccccc21 | 0.3%
Cc1occc1C(=O)N1CCCc2ccccc21 | 1%
O=C(NCc1ccco1)c1cnn2c(C(F)(F)F)cc(-c3ccco3)nc12 | 12.9%
O=P(c1ccc2c(c1)OCCO2)(N1CCOCC1)N1CCOCC1 | -3.2%
C(=C\c1ccccc1)/CSc1nnc(-c2cccnc2)n1Cc1ccco1 | 5%
Cc1cc(C(=O)CC#N)c(C)n1CC(F)(F)F | 3.3%
CCOC(=O)CSc1nnc(-c2cccc(Br)c2)o1 | 2.1%
Cc1cccc(OCc2nnc(SCC(=O)N3CCN(C(=O)c4ccco4)CC3)n2C)c1C | 3.2%
Cc1ccccc1CSCC(=O)NC(=O)NC(C)(C)C | 4.6%
Cc1cc(NC(=O)CSCc2nc(-c3cccc(Cl)c3)oc2C)no1 | 3.5%
Cc1cccc2cc(CN(Cc3nnnn3Cc3ccccc3)C3CCCC3)c(=O)[nH]c12 | -0.6%
O=C(c1cc(-c2ccccc2O)on1)N1CCCC1 | -1.5%
Cc1cc(N=CC2=C(O)CCCC2=O)no1 | 4.3%
CCOc1ccc2[nH]c(=O)c(CN(CCCO)C(C)=O)cc2c1 | -4.4%
COc1ccccc1NC1=NC2(CCCC2)N=C(N)N1 | -2%
COc1ccc(CNC(=O)c2cc3c(=O)n4ccccc4nc3n(CC3CCCO3)c2=N)cc1 (stereo not given) | 5.4%

Compound | inhibition
O=C(c1ccco1)N1CCN(C(=O)C2CC(c3ccc(F)cc3)=NO2)CC1 (stereo not given) | 1.1%
CCSc1nc(=S)n(CC)c(C)c1C(C)=O | 0.9%
CCCCC(=O)N1CC2(C)CN(C(=O)CCCC)CC(C)(C1)C2=O | 3.9%
Cc1noc(C)c1C(=O)Nc1ccccn1 | 8.1%
CCOC(=O)CC1=CC(=O)Nc2ccccc2N1 | 7.2%
CCNS(=O)(=O)c1ccc(NC(=O)Nc2cccc(OC)c2)cc1 | 2.5%
COc1ccccc1N(CC(=O)N1CCCCC1)S(=O)(=O)c1ccccc1 | 5.5%
Cc1ccc(N2CCN(S(=O)(=O)N(C)C)CC2)cc1Cl | 8.1%
CCn1nc(NC(=O)c2ccco2)c2cc3ccc(C)cc3nc21 | -4.9%
CCn1c(CSc2ncccn2)nnc1SCC(=O)N1c2ccccc2CC1C (stereo not given) | 1.2%
CCCC(=O)Nc1ccc(Cl)c(NC(=O)c2ccc(Br)o2)c1 | -0.6%
O=C(CN(Cc1ccccc1)C(=O)c1ccc2c(c1)OCCO2)NCc1ccc2c(c1)OCO2 | 5.9%
CS(=O)(=O)c1ccc2nc(NC(=O)C3CCCCC3)sc2c1 | 6.5%
COC(=O)c1[nH]c2ccccc2c1NS(=O)(=O)c1ccc(OC)cc1OC | 5.9%
CCN(CC)C(=O)CSc1nnc(-c2ccc(S(=O)(=O)NCc3ccccc3Cl)cc2)o1 | 1.9%
O=C(c1ccco1)N1CCN(C(=O)C2c3ccccc3Oc3ccccc32)CC1 | -3.5%
CCOC(=O)C1CCN(C(=O)C2CCN(S(=O)(=O)CC)CC2)CC1 | -1.2%
Cc1cn(C2C=CC(CO)O2)c(=O)[nH]c1=O (stereo not given) | 6.1%
CCCCCC(=O)Nc1ccc2oc(-c3ccncc3)nc2c1 | 22.3% (active)
CNC(=O)C1CC(=O)N(Cc2ccc3c(c2)OCO3)C(=Nc2ccc(F)cc2)S1 (stereo not given) | -7.4%
Cc1ccccc1-c1nc(CS(=O)(=O)CC(=O)N2CCc3ccccc3C2)c(C)o1 | -0.8%
COc1cccc(-c2nn(C)c3sc(C(=O)N4CCN(c5ccccc5)CC4)cc23)c1 | 6.1%
COc1cccc(N(CC(=O)Nc2cccc(F)c2)S(C)(=O)=O)c1 | -1.3%
CSc1ccc(S(=O)(=O)NCc2ccc(Cl)cc2)cc1 | 5.4%

From PubChem BioAssay AID604 (The Scripps Research Institute Molecular Screening Center, 2007)
